# In PMC11006913:
# Numbering of substitutions follows the chain as printed.
# Experiments:
# Test in all cases: PBM; 200 nM protein, PBS
# Details in all cases: dsDNA, one strand shown
# NKX2-4 [1] = biological target: T1, NKX2-4 (Homo sapiens, UniProt Q9H2Z4 175-261, P217L)
# T1 sequence: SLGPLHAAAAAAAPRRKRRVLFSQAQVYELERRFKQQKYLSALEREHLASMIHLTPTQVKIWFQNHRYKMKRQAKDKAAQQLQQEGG
# NKX2-4 [2] = biological target: T2, NKX2-4 (Homo sapiens, UniProt Q9H2Z4 175-261, T231S)
# T2 sequence: T1 sequence with L43P, T57S
# NKX2-4 [3] = biological target: T3, NKX2-4 (Homo sapiens, UniProt Q9H2Z4 175-261)
# T3 sequence: T1 sequence with L43P
# NKX2-6 [4] = biological target: T4, NKX2-6 (Homo sapiens, UniProt A6NCS4 118-204, R150C)
# T4 sequence: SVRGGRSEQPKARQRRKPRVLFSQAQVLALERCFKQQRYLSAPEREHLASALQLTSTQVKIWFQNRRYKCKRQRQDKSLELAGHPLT
# NKX2-6 [5] = biological target: T5, NKX2-6 (Homo sapiens, UniProt A6NCS4 118-204)
# T5 sequence: T4 sequence with C33R
# NKX2-4 [6] = biological target: T6, NKX2-4 (Homo sapiens, UniProt Q9H2Z4 175-261, R246Q)
# T6 sequence: T1 sequence with L43P, R72Q
# NKX2-6 [7] = biological target: T7, NKX2-6 (Homo sapiens, UniProt A6NCS4 118-204, F151L)
# T7 sequence: T4 sequence with C33R, F34L
# MSX2 [8] = biological target: MSX2 (Homo sapiens, UniProt P35548 130-214, R199I)
# MSX2 [9] = biological target: MSX2 (Homo sapiens, UniProt P35548 130-214)
# PROP1 [10] = biological target: PROP1 (Homo sapiens, UniProt O75360 56-141)
# PROP1 [11] = biological target: PROP1 (Homo sapiens, UniProt O75360 56-141, R99H)
# PROP1 [12] = biological target: PROP1 (Homo sapiens, UniProt O75360 56-141, F88S)
# MSX2 [13] = biological target: MSX2 (Homo sapiens, UniProt P35548 130-214, F161Y)
# HOXD13 [14] = biological target: HOXD13 (Homo sapiens, UniProt P35453 263-343, T313R)
# HOXD13 [15] = biological target: HOXD13 (Homo sapiens, UniProt P35453 263-343)
# HOXD13 [16] = biological target: HOXD13 (Homo sapiens, UniProt P35453 263-343, T313A)
# ALX4 [17] = biological target: ALX4 (Homo sapiens, UniProt Q9H161 200-286)
# ALX4 [18] = biological target: ALX4 (Homo sapiens, UniProt Q9H161 200-286, Q225E)
# HOXC10 [19] = biological target: HOXC10 (Homo sapiens, UniProt Q9NYD6 254-340)
# HOXC10 [20] = biological target: HOXC10 (Homo sapiens, UniProt Q9NYD6 254-340, K271E)
# HOXA2 [21] = biological target: HOXA2 (Homo sapiens, UniProt O43364 129-215, R185T)
# HOXA2 [22] = biological target: HOXA2 (Homo sapiens, UniProt O43364 129-215, R185K)
# HOXA2 [23] = biological target: HOXA2 (Homo sapiens, UniProt O43364 129-215, Y150S)
# HOXA2 [24] = biological target: HOXA2 (Homo sapiens, UniProt O43364 129-215)
# Chain of HOXA2 (Homo sapiens, UniProt O43364 129-215) (O43364 129-215): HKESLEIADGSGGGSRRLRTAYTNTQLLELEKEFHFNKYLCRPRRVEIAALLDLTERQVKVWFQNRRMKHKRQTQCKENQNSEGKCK
# Chain of HOXC10 (Homo sapiens, UniProt Q9NYD6 254-340) (Q9NYD6 254-340): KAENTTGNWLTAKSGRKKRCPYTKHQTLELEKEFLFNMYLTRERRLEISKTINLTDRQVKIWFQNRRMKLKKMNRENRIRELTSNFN
# Chain of HOXC10 (Homo sapiens, UniProt Q9NYD6 254-340, K271E) (Q9NYD6 254-340 K271E): as the sequence (Q9NYD6 254-340) above, with K18E counted along it
# Chain of PROP1 (Homo sapiens, UniProt O75360 56-141, R99H) (O75360 56-141 R99H): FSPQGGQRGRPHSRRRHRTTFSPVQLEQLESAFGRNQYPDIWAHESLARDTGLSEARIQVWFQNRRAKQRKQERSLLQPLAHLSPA
# Chain of MSX2 (Homo sapiens, UniProt P35548 130-214, F161Y) (P35548 130-214 F161Y): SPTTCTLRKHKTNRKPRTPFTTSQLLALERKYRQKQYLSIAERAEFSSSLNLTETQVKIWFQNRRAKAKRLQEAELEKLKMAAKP
# Chain of ALX4 (Homo sapiens, UniProt Q9H161 200-286, Q225E) (Q9H161 200-286 Q225E): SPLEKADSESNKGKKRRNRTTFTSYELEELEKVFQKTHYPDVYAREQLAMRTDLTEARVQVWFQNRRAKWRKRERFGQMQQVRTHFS
# Chain of PROP1 (Homo sapiens, UniProt O75360 56-141, F88S) (O75360 56-141 F88S): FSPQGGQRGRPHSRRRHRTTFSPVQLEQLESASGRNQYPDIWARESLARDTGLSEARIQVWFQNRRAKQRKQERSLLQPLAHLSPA
# Chain of HOXA2 (Homo sapiens, UniProt O43364 129-215, R185K) (O43364 129-215 R185K): as the sequence (O43364 129-215) above, with R57K counted along it
# Chain of ALX4 (Homo sapiens, UniProt Q9H161 200-286) (Q9H161 200-286): as the sequence (Q9H161 200-286 Q225E) above, with E26Q counted along it
# Chain of HOXD13 (Homo sapiens, UniProt P35453 263-343, T313R) (P35453 263-343 T313R): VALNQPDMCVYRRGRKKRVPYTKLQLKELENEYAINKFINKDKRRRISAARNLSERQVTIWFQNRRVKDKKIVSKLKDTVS
# Chain of HOXA2 (Homo sapiens, UniProt O43364 129-215, Y150S) (O43364 129-215 Y150S): as the sequence (O43364 129-215) above, with Y22S counted along it
# Chain of PROP1 (Homo sapiens, UniProt O75360 56-141) (O75360 56-141): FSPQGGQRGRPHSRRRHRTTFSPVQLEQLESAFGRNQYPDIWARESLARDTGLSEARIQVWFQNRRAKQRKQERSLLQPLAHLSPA
# Chain of MSX2 (Homo sapiens, UniProt P35548 130-214, R199I) (P35548 130-214 R199I): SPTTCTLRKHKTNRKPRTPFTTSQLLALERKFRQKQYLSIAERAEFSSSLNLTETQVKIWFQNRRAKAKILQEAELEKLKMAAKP
# Chain of HOXD13 (Homo sapiens, UniProt P35453 263-343) (P35453 263-343): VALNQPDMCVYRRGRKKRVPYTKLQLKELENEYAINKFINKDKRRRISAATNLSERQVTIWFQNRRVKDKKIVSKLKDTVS
# Chain of HOXD13 (Homo sapiens, UniProt P35453 263-343, T313A) (P35453 263-343 T313A): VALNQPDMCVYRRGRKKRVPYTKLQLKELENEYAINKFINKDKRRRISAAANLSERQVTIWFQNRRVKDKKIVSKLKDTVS
# Chain of MSX2 (Homo sapiens, UniProt P35548 130-214) (P35548 130-214): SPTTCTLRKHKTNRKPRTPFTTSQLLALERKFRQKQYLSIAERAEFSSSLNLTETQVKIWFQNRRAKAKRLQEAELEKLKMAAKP
# Chain of HOXA2 (Homo sapiens, UniProt O43364 129-215, R185T) (O43364 129-215 R185T): as the sequence (O43364 129-215) above, with R57T counted along it
sequence,measurement,setting,value
CACGCCGC,binding signal,NKX2-4 [1],"9.39 upbm affinity estimate (log intensity, higher = more binding, comparable within an allelic series)"
same,binding signal,NKX2-4 [2],"9.34 upbm affinity estimate (log intensity, higher = more binding, comparable within an allelic series)"
same,binding signal,NKX2-4 [3],"9.42 upbm affinity estimate (log intensity, higher = more binding, comparable within an allelic series)"
same,binding signal,NKX2-6 [4],"9.39 upbm affinity estimate (log intensity, higher = more binding, comparable within an allelic series)"
same,binding signal,NKX2-6 [5],"9.52 upbm affinity estimate (log intensity, higher = more binding, comparable within an allelic series)"
same,binding signal,NKX2-4 [6],"9.48 upbm affinity estimate (log intensity, higher = more binding, comparable within an allelic series)"
same,binding signal,NKX2-6 [7],"9.29 upbm affinity estimate (log intensity, higher = more binding, comparable within an allelic series)"
GGTCCTCA,binding signal,NKX2-4 [1],"11.5 upbm affinity estimate (log intensity, higher = more binding, comparable within an allelic series)"
same,binding signal,NKX2-4 [2],"11.9 upbm affinity estimate (log intensity, higher = more binding, comparable within an allelic series)"
same,binding signal,NKX2-4 [3],"11.5 upbm affinity estimate (log intensity, higher = more binding, comparable within an allelic series)"
GACTGAGC,binding signal,NKX2-4 [1],"9.79 upbm affinity estimate (log intensity, higher = more binding, comparable within an allelic series)"
same,binding signal,NKX2-4 [2],"9.84 upbm affinity estimate (log intensity, higher = more binding, comparable within an allelic series)"
same,binding signal,NKX2-4 [3],"9.65 upbm affinity estimate (log intensity, higher = more binding, comparable within an allelic series)"
same,binding signal,MSX2 [8],"9.57 upbm affinity estimate (log intensity, higher = more binding, comparable within an allelic series)"
same,binding signal,MSX2 [9],"9.48 upbm affinity estimate (log intensity, higher = more binding, comparable within an allelic series)"
same,binding signal,NKX2-4 [6],"9.92 upbm affinity estimate (log intensity, higher = more binding, comparable within an allelic series)"
same,binding signal,PROP1 [10],"6.86 upbm affinity estimate (log intensity, higher = more binding, comparable within an allelic series)"
same,binding signal,PROP1 [11],"6.74 upbm affinity estimate (log intensity, higher = more binding, comparable within an allelic series)"
same,binding signal,PROP1 [12],"6.66 upbm affinity estimate (log intensity, higher = more binding, comparable within an allelic series)"
same,binding signal,MSX2 [13],"9.49 upbm affinity estimate (log intensity, higher = more binding, comparable within an allelic series)"
CTATTAAC,binding signal,NKX2-4 [1],"11.7 upbm affinity estimate (log intensity, higher = more binding, comparable within an allelic series)"
same,binding signal,NKX2-4 [2],"11.8 upbm affinity estimate (log intensity, higher = more binding, comparable within an allelic series)"
same,binding signal,NKX2-4 [3],"11.6 upbm affinity estimate (log intensity, higher = more binding, comparable within an allelic series)"
same,binding signal,HOXD13 [14],"10.8 upbm affinity estimate (log intensity, higher = more binding, comparable within an allelic series)"
same,binding signal,HOXD13 [15],"12 upbm affinity estimate (log intensity, higher = more binding, comparable within an allelic series)"
same,binding signal,NKX2-4 [6],"11.8 upbm affinity estimate (log intensity, higher = more binding, comparable within an allelic series)"
same,binding signal,HOXD13 [16],"11.8 upbm affinity estimate (log intensity, higher = more binding, comparable within an allelic series)"
CCGGTAAC,binding signal,NKX2-4 [1],"9.94 upbm affinity estimate (log intensity, higher = more binding, comparable within an allelic series)"
same,binding signal,NKX2-4 [2],"9.84 upbm affinity estimate (log intensity, higher = more binding, comparable within an allelic series)"
same,binding signal,NKX2-4 [3],"9.9 upbm affinity estimate (log intensity, higher = more binding, comparable within an allelic series)"
same,binding signal,NKX2-4 [6],"9.93 upbm affinity estimate (log intensity, higher = more binding, comparable within an allelic series)"
CGTCCCGA,binding signal,NKX2-4 [1],"9.52 upbm affinity estimate (log intensity, higher = more binding, comparable within an allelic series)"
same,binding signal,NKX2-4 [2],"9.51 upbm affinity estimate (log intensity, higher = more binding, comparable within an allelic series)"
same,binding signal,ALX4 [17],"8.27 upbm affinity estimate (log intensity, higher = more binding, comparable within an allelic series)"
same,binding signal,NKX2-4 [3],"9.43 upbm affinity estimate (log intensity, higher = more binding, comparable within an allelic series)"
same,binding signal,ALX4 [18],"8.37 upbm affinity estimate (log intensity, higher = more binding, comparable within an allelic series)"
same,binding signal,NKX2-4 [6],"9.52 upbm affinity estimate (log intensity, higher = more binding, comparable within an allelic series)"
CCCACTCA,binding signal,NKX2-4 [1],"12.4 upbm affinity estimate (log intensity, higher = more binding, comparable within an allelic series)"
same,binding signal,NKX2-4 [2],"12.7 upbm affinity estimate (log intensity, higher = more binding, comparable within an allelic series)"
same,binding signal,NKX2-4 [3],"12.2 upbm affinity estimate (log intensity, higher = more binding, comparable within an allelic series)"
same,binding signal,NKX2-6 [4],"11.3 upbm affinity estimate (log intensity, higher = more binding, comparable within an allelic series)"
same,binding signal,NKX2-4 [6],"12.6 upbm affinity estimate (log intensity, higher = more binding, comparable within an allelic series)"
ACCCTTAC,binding signal,NKX2-4 [1],"11.5 upbm affinity estimate (log intensity, higher = more binding, comparable within an allelic series)"
same,binding signal,NKX2-4 [2],"11.7 upbm affinity estimate (log intensity, higher = more binding, comparable within an allelic series)"
same,binding signal,NKX2-4 [3],"11.4 upbm affinity estimate (log intensity, higher = more binding, comparable within an allelic series)"
ACTCCTCG,binding signal,NKX2-4 [1],"11.6 upbm affinity estimate (log intensity, higher = more binding, comparable within an allelic series)"
same,binding signal,NKX2-4 [2],"11.8 upbm affinity estimate (log intensity, higher = more binding, comparable within an allelic series)"
same,binding signal,NKX2-4 [3],"11.5 upbm affinity estimate (log intensity, higher = more binding, comparable within an allelic series)"
CGTCGGGC,binding signal,NKX2-4 [1],"9.35 upbm affinity estimate (log intensity, higher = more binding, comparable within an allelic series)"
same,binding signal,NKX2-4 [2],"9.21 upbm affinity estimate (log intensity, higher = more binding, comparable within an allelic series)"
same,binding signal,HOXC10 [19],"10 upbm affinity estimate (log intensity, higher = more binding, comparable within an allelic series)"
same,binding signal,NKX2-4 [3],"9.36 upbm affinity estimate (log intensity, higher = more binding, comparable within an allelic series)"
same,binding signal,HOXC10 [20],"10.1 upbm affinity estimate (log intensity, higher = more binding, comparable within an allelic series)"
same,binding signal,NKX2-4 [6],"9.37 upbm affinity estimate (log intensity, higher = more binding, comparable within an allelic series)"
GCGTGCCC,binding signal,NKX2-4 [1],"9.72 upbm affinity estimate (log intensity, higher = more binding, comparable within an allelic series)"
same,binding signal,NKX2-4 [2],"9.7 upbm affinity estimate (log intensity, higher = more binding, comparable within an allelic series)"
same,binding signal,NKX2-4 [3],"9.77 upbm affinity estimate (log intensity, higher = more binding, comparable within an allelic series)"
same,binding signal,HOXA2 [21],"7.23 upbm affinity estimate (log intensity, higher = more binding, comparable within an allelic series)"
same,binding signal,HOXA2 [22],"10.3 upbm affinity estimate (log intensity, higher = more binding, comparable within an allelic series)"
same,binding signal,NKX2-4 [6],"9.73 upbm affinity estimate (log intensity, higher = more binding, comparable within an allelic series)"
same,binding signal,HOXA2 [23],"10.3 upbm affinity estimate (log intensity, higher = more binding, comparable within an allelic series)"
same,binding signal,HOXA2 [24],"7.4 upbm affinity estimate (log intensity, higher = more binding, comparable within an allelic series)"
AGCCTCAG,binding signal,NKX2-4 [1],"9.76 upbm affinity estimate (log intensity, higher = more binding, comparable within an allelic series)"
same,binding signal,NKX2-4 [2],"9.76 upbm affinity estimate (log intensity, higher = more binding, comparable within an allelic series)"
same,binding signal,HOXC10 [19],"10.1 upbm affinity estimate (log intensity, higher = more binding, comparable within an allelic series)"
same,binding signal,NKX2-4 [3],"9.79 upbm affinity estimate (log intensity, higher = more binding, comparable within an allelic series)"
same,binding signal,HOXC10 [20],"10.1 upbm affinity estimate (log intensity, higher = more binding, comparable within an allelic series)"
same,binding signal,NKX2-4 [6],"9.76 upbm affinity estimate (log intensity, higher = more binding, comparable within an allelic series)"
AGAGGGCT,binding signal,NKX2-4 [1],"11.7 upbm affinity estimate (log intensity, higher = more binding, comparable within an allelic series)"
same,binding signal,NKX2-4 [2],"11.9 upbm affinity estimate (log intensity, higher = more binding, comparable within an allelic series)"
same,binding signal,NKX2-4 [3],"11.7 upbm affinity estimate (log intensity, higher = more binding, comparable within an allelic series)"
